From PubChem BioAssay (Tox21)
A number with no mark means an inactive call. Where a call stands in place of a potency, no number is given. More than one record can exist for a structure, and the calls need not agree. Active and inactive are the calls of the source. Unless noted, calls follow the shape of the dose curve; as a rule, active = well fitted curve in the direction sought with a large enough effect in the repeat runs; inconclusive = weak or mixed curves; inactive = flat fitted curve, though single readings scatter.

Legend:
[1] = qHTS assay to test for compound auto fluorescence at 535 nm (green) in HEK293 cells (AID 720680)
[2] = qHTS assay to test for compound auto fluorescence at 460 nm (blue) in HEK293 cell free culture (AID 720681)
In short: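 Test compounds were pinned into cell-free culture medium (DMEM with 10% FBS) and fluorescence was read directly at Ex/Em 405/460 nm. Signals were expressed as fluorescence equivalents of triamterene, with DMSO vehicle as control.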

[3] = qHTS assay to test for compound auto fluorescence at 535 nm (green) in HEK293 cell free culture (AID 720682)
In short: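 DMEM + 10% FBS, cell-free; cpd or DMSO pinned in; Ex485/Em535 read; output as fluorescein-equivalent signal.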

[4] = qHTS assay to test for compound auto fluorescence at 590 nm (red) in HEK293 cell free culture (AID 720683)
In short: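 Tox21 10K library compounds were pinned into cell-free DMEM with 10% FBS and fluorescence was read at excitation 540 nm. Activity is expressed as Rose Bengal sodium equivalency.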

[5] = qHTS assay to test for compound auto fluorescence at 590 nm (red) in HepG2 cell free culture (AID 720684)
In short: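 Measured in medium alone (MEM containing 10% FBS) following pintool addition of compound; emission at 590 nm with 540 nm excitation, referenced to Rose Bengal sodium.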

[6] = qHTS assay to test for compound auto fluorescence at 460 nm (blue) in HepG2 cell free culture (AID 720685)
In short: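 Compound (23 nL) or DMSO pinned into cell-free MEM with 10% FBS; blue fluorescence read at 405/460 nm excitation/emission, expressed as auto-fluorescence equivalency to triamterene.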

[7] = qHTS assay to test for compound auto fluorescence at 535 nm (green) in HepG2 cell free culture (AID 720686)
[8] = qHTS assay to test for compound auto fluorescence at 460 nm (blue) in HepG2 cells (AID 720687)
In short: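 Cells (2,000/well in MEM with 10% FBS) attached overnight at 37 C, then were exposed to compound or DMSO for 1 hr at 37 C, 5% CO2. Fluorescence read at Ex/Em 405/460 nm, expressed as triamterene-equivalent signal.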

[9] = molecular target: Glucocorticoid receptor (Homo sapiens) (UniProt P04150); experiment: qHTS assay to identify small molecule agonists of the glucocorticoid receptor (GR) signaling pathway (AID 720691; active = well fitted activation curve with a large enough effect in the signal ratio in the repeat runs, not every such curve was filed as active; inconclusive = weak or mixed curves, or effect the other way; inactive = no such curve, though single readings can be large or run the other way; the % refers to the signal ratio; also: potency is read from the fitted curve at half-maximal effect); conditions: GR-bla HeLa, beta-lactamase reporter ratio, 18 h
Glucocorticoid receptor (Homo sapiens), sequence (P04150 whole entry, looked up): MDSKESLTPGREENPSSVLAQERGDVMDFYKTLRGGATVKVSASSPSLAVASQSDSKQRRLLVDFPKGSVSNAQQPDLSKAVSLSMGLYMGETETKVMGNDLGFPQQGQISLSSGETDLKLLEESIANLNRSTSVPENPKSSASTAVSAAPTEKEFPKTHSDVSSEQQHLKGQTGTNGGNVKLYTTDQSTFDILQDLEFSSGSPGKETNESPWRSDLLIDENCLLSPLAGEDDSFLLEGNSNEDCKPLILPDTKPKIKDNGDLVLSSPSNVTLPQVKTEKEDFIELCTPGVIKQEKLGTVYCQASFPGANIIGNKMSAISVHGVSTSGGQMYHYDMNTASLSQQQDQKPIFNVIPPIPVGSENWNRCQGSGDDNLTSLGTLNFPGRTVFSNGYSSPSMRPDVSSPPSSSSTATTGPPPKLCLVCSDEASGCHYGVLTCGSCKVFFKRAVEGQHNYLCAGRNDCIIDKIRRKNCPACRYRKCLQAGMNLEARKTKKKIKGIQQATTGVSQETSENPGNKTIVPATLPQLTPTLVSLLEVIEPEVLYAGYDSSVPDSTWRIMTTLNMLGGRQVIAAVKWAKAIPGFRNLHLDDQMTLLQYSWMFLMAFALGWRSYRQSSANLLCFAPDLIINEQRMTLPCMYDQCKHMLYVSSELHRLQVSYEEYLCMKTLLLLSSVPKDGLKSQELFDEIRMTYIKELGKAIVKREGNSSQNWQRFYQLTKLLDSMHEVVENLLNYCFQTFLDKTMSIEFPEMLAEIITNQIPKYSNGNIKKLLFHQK
In short: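 GR-bla HeLa cells (beta-lactamase reporter under glucocorticoid response element) were plated 4 h at 37 C/5% CO2, given compounds in DMSO, and incubated 18 h at 37 C. LiveBLAzer B/G FRET substrate was added for 2 h at room temperature, then fluorescence intensity read.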

[10] = molecular target: Glucocorticoid receptor (Homo sapiens) (UniProt P04150); experiment: qHTS assay to identify small molecule antagonists of the glucocorticoid receptor (GR) signaling pathway (AID 720692; active = well fitted inhibition curve with a large enough effect in the signal ratio in the repeat runs, not every such curve was filed as active; inconclusive = weak or mixed curves, or effect the other way; inactive = no such curve, though single readings can be large or run the other way; the % refers to the signal ratio)
In short: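 GR-bla HeLa cells (beta-lactamase reporter under glucocorticoid response element) were pre-plated 4 h at 37 C, treated with compounds plus 5 nM dexamethasone (final) for 18 h, then read by LiveBLAzer B/G FRET fluorescence after 2 h.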

[11] = activation: at 62.4 µM (top of the series)

| SMILES | outcome [1] | Potency [2] | outcome [3] | Potency [4] | Potency [5] | Potency [6] | Potency [7] | Potency [8] | Potency [9, 11] | Potency [10] | activation [9, 11] | activation ([9]; at 62.4 µM (top of the series)) |
| --- | --- | --- | --- | --- | --- | --- | --- | --- | --- | --- | --- | --- |
| CCOc1nc2cccc(C(=O)OC(C)OC(=O)OC3CCCCC3)c2n1Cc1ccc(-c2ccccc2-c2nn[nH]n2)cc1 (stereo unspecified) | inactive | inactive | inactive | inactive | inactive | inactive | inactive | inactive | – | – | – | – |
| COc1ccc(-c2ccc3cc(C(=O)O)ccc3c2)cc1C12CC3CC(CC(C3)C1)C2 | inactive | inactive | inactive | inactive | inactive | inactive | inactive | inactive | – | – | – | – |
| Cc1cc(N)c(S(=O)(=O)O)cc1Cl | inactive | inactive | inactive | inactive | inactive | inactive | inactive | inactive | – | – | – | – |
| O=CC=C(c1ccccc1)c1ccccc1 | inactive | inactive | inactive | inactive | inactive | inactive | inactive | inactive | – | – | – | – |
| CCc1cc(Cc2cc(CC)cc(C(C)(C)C)c2O)c(O)c(C(C)(C)C)c1 | inactive | inactive | inactive | inactive | inactive | inactive | inactive | inactive | – | – | – | – |
| CC(C)n1nc(-c2cc3cc(O)ccc3[nH]2)c2c(N)ncnc21 | inactive | inactive | inactive | inactive | inactive | inactive | inactive | inactive | – | – | – | – |
| O=[N+]([O-])c1cc([N+](=O)[O-])c2ccc(S(=O)(=O)O)cc2c1O | inactive | inactive | inactive | inactive | inactive | inactive | inactive | inactive | – | – | – | – |
| O=C(NO)C1(NS(=O)(=O)c2ccc(Oc3ccc(F)cc3)cc2)CCOCC1 | inactive | inactive | inactive | inactive | inactive | inactive | inactive | inactive | inactive | – | – | – |
| CC1=C(C(=O)OC(C)C)C(c2cccc([N+](=O)[O-])c2)C(C(=O)OC2CN(C(c3ccccc3)c3ccccc3)C2)=C(N)N1 (stereo unspecified) | inactive | inactive | inactive | inactive | inactive | inactive | inactive | inactive | – | – | – | – |
| CC(C)(C)NC(=O)[C@@H]1C[C@@H]2CCCC[C@@H]2CN1C[C@@H](O)[C@H](Cc1ccccc1)NC(=O)[C@H](CC(N)=O)NC(=O)c1ccc2ccccc2n1 | inactive | inactive | inactive | inactive | inactive | inactive | inactive | inactive | – | – | – | – |
| CCCCCCOC(=O)c1ccc(O)cc1 | inactive | inactive | inactive | inactive | inactive | inactive | inactive | inactive | inactive | – | – | – |
| C[C@]12CCC(=O)C=C1CC[C@@H]1[C@@H]2[C@@H](O)C[C@@]2(C)[C@H]1CC[C@]2(O)C(=O)COC(=O)CCC(=O)O | inactive | inactive | inactive | inactive | inactive | inactive | inactive | inactive | 0.848 µM [inconclusive] (active) | – | – | – |
| O=C1c2c(O)ccc(Nc3ccc(CCO)cc3)c2C(=O)c2c([N+](=O)[O-])ccc(O)c21 | inactive | inactive | inactive | inactive | inactive | inactive | inactive | inactive | inactive | – | – | – |
| O=Cc1cc(O)ccc1Br | inactive | inactive | inactive | inactive | inactive | inactive | inactive | inactive | inactive | – | – | – |
| Cc1nc(-c2ccc3c(c2)CCN(CCC2CCC(NC(=O)/C=C/c4ccc(F)cc4)CC2)CC3)no1 (stereo unspecified) | inactive | inactive | inactive | inactive | inactive | inactive | inactive | inactive | 21.9 µM (active) | – | – | – |
| CN(C)c1ccc(C2(c3ccc(N(C)C)cc3)OC(=O)c3cc(N(C)C)ccc32)cc1 | inactive | inactive | inactive | inactive | inactive | inactive | inactive | inactive | 4.35 µM [inconclusive] (active) | – | – | – |
| CCCCCCCCCCCCCCCS(=O)(=O)Oc1ccccc1 | inactive | inactive | inactive | inactive | inactive | inactive | inactive | inactive | inactive | – | – | – |
| CCN(CC)CCNC(=O)c1c(C)[nH]c(/C=C2\C(=O)Nc3ccc(F)cc32)c1C | inactive | inactive | inactive | inactive | inactive | inactive | inactive | inactive | – | – | – | – |
| O=C1CCCc2c1cc1ccc3cccc4ccc2c1c34 | inactive | inactive | inactive | inactive | inactive | inactive | inactive | inactive | 22.2 µM (active) | – | – | – |
| O=C(O)c1cc(O)c2c(c1)C(=O)c1cccc(O)c1C2=O | inactive | inactive | inactive | inactive | inactive | inactive | inactive | inactive | inactive | inactive | – | – |
| O=C(Nc1cccc(C(F)(F)F)c1)c1cc(Br)cc(Br)c1O | inactive | inactive | inactive | inactive | inactive | inactive | inactive | inactive | – | – | 9.27% [inconclusive] (active) | 10.1% |
| CC(=O)N1CCN(c2ccc(OC[C@H]3CO[C@](Cn4ccnc4)(c4ccc(Cl)cc4Cl)O3)cc2)CC1 | inactive | inactive | inactive | inactive | inactive | inactive | inactive | inactive | inactive | inactive | – | – |
